D3 ag: agonists of human D3 dopamine receptor. P35462. D3R DiscoveRx beta-arrestin cells, luminescence, 90 min. max activation, %. actives 0.58% (n = 410,000). AID 652048; in the data active = max activation above about 30%; also: 0% is about no effect
Target sequence (P35462 whole entry, looked up): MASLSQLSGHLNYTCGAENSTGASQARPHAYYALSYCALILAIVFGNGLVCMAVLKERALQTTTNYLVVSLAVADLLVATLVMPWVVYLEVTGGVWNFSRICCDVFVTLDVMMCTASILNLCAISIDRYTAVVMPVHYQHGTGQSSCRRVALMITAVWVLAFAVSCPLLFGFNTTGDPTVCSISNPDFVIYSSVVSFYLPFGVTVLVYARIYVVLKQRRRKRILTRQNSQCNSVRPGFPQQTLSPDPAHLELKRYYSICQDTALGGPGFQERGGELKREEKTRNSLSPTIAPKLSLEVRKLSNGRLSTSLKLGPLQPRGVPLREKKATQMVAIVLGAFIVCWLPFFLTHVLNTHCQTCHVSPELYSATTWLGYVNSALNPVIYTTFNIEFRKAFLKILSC
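Agonist-mode cell screen: cells plated at 1500/well and incubated overnight at 37 °C, then exposed to library compounds for 90 min at 37 °C. Detection reagent was added for 30–60 min at room temperature, and luminescence was read.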
MCF10A rereplic: DNA re-replication induction in MCF 10a cells; actives 2.9% (n = 350,000); Potency, µM (highest dose often 46.1 µM), without a hit: at the highest dose activity, positive = re-replication, most hits filed as activators; MCF 10A DNA re-replication, Hoechst nuclear intensity, 48 h; also: potency is read from the fitted curve at half-maximal effect; % of control where 0% means no effect; nearly all actives have a fitted effect of over 50% in size
SW480 rereplic: DNA re-replication induction in SW480 cells. SW480 DNA re-replication, Hoechst DNA content imaging, 48 h. actives 1.8% (n = 340,000). Potency, µM (titrated, usually from 46.1 µM), without a hit: at the top dose re-replication activation, actives largely listed as activators; also: potency is read from the fitted curve at half-maximal effect; % of control where 0% means no effect; nearly all actives have a fitted effect of over 55% in size
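Compounds, transferred as 23 nL by pin tool, were incubated with cells for 48 hr; DNA content per nucleus was then quantified by Hoechst staining and fluorescence plate imaging.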
D3 antag: D3 dopamine receptor (human) antagonism; P35462; actives 2.5% (n = 360,000); max response, negative = inhibition, %; D3R cells, DiscoveRx beta-arrestin luminescence, antagonist mode; stronger effect = lower value; in the data active = max response below about -50%; inconclusive = no clear call, values can overlap the other calls; also: % is scaled to controls: 0 for no effect and ±100 for the full control effect
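Cells plated overnight at 1500 cells/well, then exposed to library compounds with dopamine controls for 90 minutes at 37 degrees C. DiscoveRx reagent added for 30–60 minutes at room temperature; luminescence read, quantitative HTS format.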
KB-V1 cytotox: KB-V1 MDR subline cytotoxicity. KB-V1 MDR cells viability, CellTiter-Glo, 72 h. Potency, µM (top dose mostly 46.1 µM), usual class: cytotoxic. actives 3.4% (n = 400,000); also: potency is read from the fitted curve at half-maximal effect; % is scaled to controls: 0 for no effect and ±100 for the full control effect; nearly all actives have a fitted effect of over 60% in size
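KB-V1 MDR subline cells in DMEM (phenol-red free, 10% FBS) exposed to compounds in qHTS concentration series for 72 h at 37 degrees C. Viability read by CellTiter-Glo luminescence; concentration-effect curves fitted after normalization and correction.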
KB-3-1 cytotox: kills parental KB-3-1 adenocarcinoma cells; KB-3-1 viability, CellTiter-Glo ATP luminescence, 72 h; actives 1.4% (n = 400,000); Potency, µM (highest dose often 46.1 µM), usual class: cytotoxic; also: potency is read from the fitted curve at half-maximal effect; % is scaled to controls: 0 for no effect and ±100 for the full control effect; nearly all actives have a fitted effect of over 60% in size
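Screening of KB-3-1 cells (DMEM, 10% FBS, phenol-red free) ran from lowest to highest compound concentration; after 72 h at 37 °C viability was read luminescently and curves fitted.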
The depositor's hits bear a star; i = inactive; ? = inconclusive; · = not tested or not shown; [ ] = another dose, or the depositor's remark. The list is not random: actives were taken first. Their share in the collection is about 8.9%. Unless noted, calls follow the shape of the dose curve; as a rule, active = well fitted curve in the direction sought with a large enough effect; inconclusive = small, poorly fitted or top-dose-only effect, or another doubt; inactive = no such curve, though single readings can be large; an effect the other way counts as inactive or inconclusive.

SMILES	D3 ag	MCF10A rereplic	SW480 rereplic	D3 antag	KB-V1 cytotox	KB-3-1 cytotox
Cc1cccc(N2CCN(Cc3ccc4c(c3)OCO4)CC2)c1C	-24	?	3%	-105*	i	i
CN1C[C@H](CO)C[C@@H]2c3cccc4[nH]cc(c34)C[C@H]21	30*	14%	0%	-56*	i	i
O=C1CC(c2ccc(F)cc2)c2c(c3ccccc3oc2=O)O1 (configuration not stated)	-6	·	·	·	i	i
CCOc1ccc(S(=O)(=O)N2CCC(C(=O)NCc3cccnc3)CC2)cc1Cl	-10	1%	?	-9	i	i
O=c1[nH]c2ccccc2n1C1CCN(C(CCc2ccccc2)c2nnnn2Cc2ccccc2)CC1 (configuration not stated)	17	·	·	89	6.5µM*	?
NC(=O)c1ccc(N=Cc2c(O)n(Cc3ccco3)c(=O)[nH]c2=O)cc1	-9	1%	3%	-14	i	i
NNc1ccccc1	-17	1%	0%	·	·	·
C=CCN1CC[C@]23c4c5ccc(O)c4OC2C(O)C=CC3[C@H]1C5 (some centres not stated)	-95	-38%	-8%	-110*	i	i
CC(=NCCCO)c1c(O)n(Cc2ccccc2)c(=O)[nH]c1=O	-8	11%	-6%	-15	?	i
CCCCc1nc2ccccc2c(=O)n1-c1ccc(Cl)cc1[N+](=O)[O-]	17	-2%	-1%	24	4.1µM*	i
CNC(C)[C@@H](O)c1ccc(O)cc1 (some centres not stated)	·	-3%	0%	·	·	·
Cc1ccc(N2C(=O)NC(=O)/C(=C\C=C\c3ccco3)C2=O)cc1	-4	7.3µM*	?	-16	i	?
COc1ccc(C(=O)C2CCCN(CCc3ccccc3)C2)cc1OC (configuration not stated)	-25	·	·	-68*	i	i
CN(C)CCO	-1	·	·	·	·	·
O=C1NC(=O)N(Cc2ccco2)C(=O)/C1=C/C=C/c1ccco1	1	18µM*	?	-13	?	?
COc1ccc2c3c1OC1C(O)C=CC4[C@@H](C2)N(C)CC[C@]314 (some centres not stated)	0	13%	-2%	-13	i	i
O=C(O)c1[nH]c(=O)[nH]c(=O)c1F	-12	-5%	-6%	-27	i	7.3µM*
C#CCN1CC(=O)N(COC(=O)[C@@H]2[C@@H](C=C(C)C)C2(C)C)C1=O	·	0%	-5%	·	·	·
COc1cccc(CN2CCNCC2)c1	-12	-27%	7%[1.84 µM]	?	i	i
COc1ccccc1N1CCN(Cc2c(F)cccc2Cl)CC1	-3	16%	-2%	0	?	i
CC1Oc2cc3c(-c4c(O)cc(O)c5c(O)c6c(cc45)OC(C)C(C)C6=O)c(O)cc(O)c3c(O)c2C(=O)C1C (configuration not stated)	-50	-1%	13µM*	?	?	?
CNc1ccc2nc3ccccc3[n+](C)c2c1	-11	1%	?	-59*	?	i
CC(=O)Oc1ccc2c3c1O[C@H]1[C@@H](OC(C)=O)C=C[C@H]4[C@@H](C2)N(C)CC[C@@]341	3	·	·	·	·	·
CCc1cc2c(=O)n(C(C)C(=O)OC3CCCCC3)cnc2s1 (configuration not stated)	0	?	0%	?	?	i
O=[N+]([O-])c1cc(I)c(O)c(I)c1	2	?	-7%	·	·	·
SMILES	D3 ag	MCF10A rereplic	SW480 rereplic	D3 antag	KB-V1 cytotox	KB-3-1 cytotox
c1cc2c(cc1CN1CCNCC1)OCO2	1	-1%	-10%	-25	i	i
O=C(COc1ccc2ccccc2c1)N1CCN(Cc2c[nH]c3ccccc23)CC1	-3	?	?	?	?	?
CCn1nc(-c2ccccc2)nc2c(=O)n(C)c(=O)nc1-2	-14	1.5µM*	?	?	i	5.2µM*
O=[N+]([O-])c1c(Cl)c(Cl)cc(Cl)c1Cl	-12	·	·	·	·	·
CC12CCC3C(CCCC4CC(=O)CCC43C)C1CCC2O (configuration not stated)	-2	12%	-7%	12	7.3µM*	?
COC(=O)[C@@H]1[C@H]2CC[C@@H](C[C@H]1OC(=O)c1ccccc1)N2C	9	·	·	·	·	·
COc1ccc(/C=C/C2=CCN(C)CC2)cc1	-3	?	-6%	-1	i	i
O=C1NC(=O)N(Cc2ccccc2)C(=O)/C1=C\C=C\c1ccco1	-2	12µM*	-18%	-19	?	i
Cc1ccccc1-c1nc(CN2C(=O)CN=C(c3ccccc3)c3ccccc32)c(C)o1	-15	·	·	·	·	·
OCc1cccc[n+]1CCc1ccccc1	-6	-1%	-118%	-15	i	i
O=C1NC(=O)C(=Cc2cn(CCOc3ccc4c(c3)OCO4)c3ccccc23)C(=O)N1	-5	?	?	23	?	21µM*
CC[C@H]1C[C@H]2[C@@H]3CCC4=CC(=O)CC[C@@H]4[C@H]3CC[C@]2(C)[C@H]1O	-13	·	·	·	·	·
O=C(O)c1ccccc1NS(=O)(=O)c1cccc(N=Nc2c(O)[nH]c(=S)[nH]c2=O)c1	-1	-14%	-26%	-23	i	i
Fc1ccc(N2CCN(Cc3cc4c(cc3Br)OCO4)CC2)cc1	-37	11%	0%	-9	i	i
O=C(O)c1sccc1Oc1ccc(F)cc1[N+](=O)[O-]	-5	?	5%	-13	i	i

Bioassay records as filed in PubChem.
